From the supplement of paper PMC12494721
Where a name gives a salt, the structure may show the parent alone. Values without a mark were called inactive.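 How the source made its calls: for the amine columns active = adjusted P below 0.05 in both replicates with a change the same way and a mean fold change under 0.8 or over 1.25; inactive = the rest.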

What follows are molecules tested on Klebsiella aerogenes DSM 30053 (assay: fold change of Cadaverine concentration vs plate DMSO controls (fold change (ratio)); higher = more amine produced, active = hit call of the paper (significant change in both replicates, either direction)). Settings: incubation time: 27 h, anaerobic, 37 °C.
How it was run: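 Extracts of whole anaerobic mGAM cultures were analysed for amines by LC–triple-quadrupole MS with dynamic MRM and external calibration curves, with drift corrected within batch. Four gut strains were grown at 37 °C for 27 h in 80 µL wells with compounds at 20 µM final, sweeteners at 50 µM final. Each value expresses fold change over plate DMSO controls. The average of 2 biological replicates is shown.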

SMILES	fold change of Cadaverine concentration
Nc1nc(CC(=O)Nc2ccc(CCNC[C@H](O)c3ccccc3)cc2)cs1 [Mirabegron] (20 µM)	1.01
CS(=O)(=O)OCCCCOS(C)(=O)=O [Busulfan] (20 µM)	1.04
CCN(CC)CCOC(=O)C(Cc1cccc2ccccc12)CC1CCCO1 (centres undefined) [Nafronyl oxalate] (20 µM)	0.996
C[C@H]1O[C@@H](O[C@H]2[C@@H](O)C[C@H](O[C@H]3[C@@H](O)C[C@H](O[C@H]4CC[C@@]5(C)[C@H](CC[C@@H]6[C@@H]5C[C@@H](O)[C@]5(C)[C@@H](C7=CC(=O)OC7)CC[C@]65O)C4)O[C@@H]3C)O[C@@H]2C)C[C@H](O)[C@@H]1O [Digoxin] (20 µM)	0.991
COc1cc(N)c(Cl)cc1C(=O)NC1CCN(CCCOc2ccc(F)cc2)CC1OC (centres undefined) [Cisapride] (20 µM)	0.993
O=C(O[C@@H]1C[C@@H]2C[C@H]3C[C@H](C1)N2CC3=O)c1c[nH]c2ccccc12 [Dolasetron mesilate] (20 µM)	0.989
Cc1oncc1C(=O)Nc1ccc(C(F)(F)F)cc1 [Leflunomide] (20 µM)	1
CC(C)Cn1cnc2c(N)nc3ccccc3c21 [Imiquimod] (20 µM)	1
Clc1ccc2c(c1)C(N1CCNCC1)=Nc1ccccc1O2 [Amoxapine] (20 µM)	1
CCCCCN(C)CCC(O)(P(=O)(O)O)P(=O)(O)O [Ibandronate sodium] (20 µM)	0.994
CN1CCc2c(c3ccccc3n2Cc2ccccc2)C1 [Mebhydroline 1,5-naphtalenedisulfonate] (20 µM)	1.01
C=C1/C(=C\C=C2/CCC[C@]3(C)[C@@H]([C@H](C)/C=C/[C@@H](O)C4CC4)CC[C@@H]23)C[C@@H](O)C[C@@H]1O [Calcipotriene] (20 µM)	1
Cc1nc(=O)c2cc(CN(C)c3ccc(C(=O)N[C@@H](CCC(=O)O)C(=O)O)s3)ccc2[nH]1 [Raltitrexed] (20 µM)	1.05
Cc1cn[nH]c1 [Fomepizole] (20 µM)	0.986
CC[C@@H]1C(=O)OC[C@@H]1Cc1cncn1C [Pilocarpine nitrate] (20 µM)	0.993
C=C(CC)C(=O)c1ccc(OCC(=O)O)c(Cl)c1Cl [Ethacrynic acid] (20 µM)	0.999
Cc1cccc(C)c1OCC(=O)N[C@@H](Cc1ccccc1)[C@@H](O)C[C@H](Cc1ccccc1)NC(=O)[C@H](C(C)C)N1CCCNC1=O [Lopinavir] (20 µM)	1.02
OCCN1C[C@H](O)[C@@H](O)[C@H](O)[C@H]1CO [Miglitol] (20 µM)	1.01
CCOc1ccccc1OCC1CNCCO1 (centres undefined) [Viloxazine hydrochloride] (20 µM)	0.992
CC[C@@]1(O)C(=O)OCc2c1cc1n(c2=O)Cc2cc3c(CN(C)C)c(O)ccc3nc2-1 [Topotecan] (20 µM)	1

SMILES	fold change of Cadaverine concentration
CC(C)N1CCN(c2ccc(OCC3COC(Cn4cncn4)(c4ccc(Cl)cc4Cl)O3)cc2)CC1 (centres undefined) [Terconazole] (20 µM)	1
CN1CCN(c2c(F)cc3c(=O)c(C(=O)O)cn4c3c2OCN4C)CC1 [Marbofloxacin] (20 µM)	0.932
O=C(O)c1cc(=O)[nH]c(=O)[nH]1 [Orotic acid] (20 µM)	0.993
c1ccc2c(c1)Cc1ccccc1-2 [Fluorene] (20 µM)	1.02
Oc1c(Br)cc(Br)c2cccnc12 [Broxyquinoline] (20 µM)	0.968
CCC[C@@H]1C[C@@H](C(=O)N[C@@H]([C@H]2O[C@H](SC)[C@H](O)[C@@H](O)[C@H]2O)[C@H](C)Cl)N(C)C1 [Clindamycin hydrochloride] (20 µM)	0.932
COC(=O)Nc1nc2cc(Sc3ccccc3)ccc2[nH]1 [Fenbendazole] (20 µM)	0.991
CN(c1nccc(=O)[nH]1)C1CCN(c2nc3ccccc3n2Cc2ccc(F)cc2)CC1 [Mizolastine] (20 µM)	0.982
CC[N+](C)(C)c1cccc(O)c1 [Edrophonium chloride] (20 µM)	1
CC[C@@H]([C@H](C)O)n1ncn(-c2ccc(N3CCN(c4ccc(OC[C@@H]5CO[C@@](Cn6cncn6)(c6ccc(F)cc6F)C5)cc4)CC3)cc2)c1=O [Posaconazole hydrate] (20 µM)	0.992
COCC1=C(C(=O)OC(C)OC(=O)OC(C)C)N2C(=O)[C@@H](NC(=O)/C(=N\OC)c3csc(N)n3)[C@H]2SC1 (some centres undefined) [Cefpodoxime proxetil] (20 µM)	0.986
O=c1n(CCCN2CCN(c3cccc(Cl)c3)CC2)nc2ccccn12 [Trazodone hydrochloride] (20 µM)	0.99
CC1=C(C(=O)O)N2C(=O)[C@@H](NC(=O)[C@H](N)c3ccccc3)[C@H]2SC1 [Cephalexin monohydrate] (20 µM)	1.01
CCCSc1nc(N[C@@H]2C[C@H]2c2ccc(F)c(F)c2)c2nnn([C@@H]3C[C@H](OCCO)[C@@H](O)[C@H]3O)c2n1 [Ticagrelor] (20 µM)	1.01
Cc1cc(NS(=O)(=O)c2ccc(N)cc2)nc(C)n1 [Sulfisomidine] (20 µM)	0.992
CN1CCN(C(c2ccccc2)c2ccc(Cl)cc2)CC1 (centres undefined) [Chlorcyclizine hydrochloride] (20 µM)	0.981
OC[C@H](O)C(O)[C@@H](O)CO [L-Arabinitol] (50 µM)	0.984
CC(C)COC(=O)OCN1C(=O)CN(CCN2CC(=O)N(COC(=O)OCC(C)C)C(=O)C2)CC1=O [Sobuzoxane] (20 µM)	1
CCCNC(=O)NS(=O)(=O)c1ccc(Cl)cc1 [Chlorpropamide] (20 µM)	1.1
